{"source": "PubChem BioAssay AID1645838", "about": "(ICCB-Longwood Screening Facility, Harvard Medical School, 2021)", "assay": "supercomplex reporter luminescence per Hoechst cell count – Hoechst nuclei count (AID 1645838);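 on all read-outs here: control cybrid cells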;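 on z-score: higher means more mitochondrial supercomplex formation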", "settings": "Cells, luminescence/Hoechst cell count ratio; for z-score: stronger effect = higher value; for cell count: measured here: cell number, Hoechst nuclei count; for outcome: library stock 10 mM", "key": {"[1]": {"settings": "library stock concentration (final well concentration not given) 80 uM"}, "[2]": {"settings": "library stock concentration (final well concentration not given) 400 uM"}, "[3]": {"settings": "library stock concentration (final well concentration not given) 2 mM"}, "[4]": {"settings": "library stock concentration (final well concentration not given) 10 mM"}, "[5]": {"settings": "library stock concentration (final well concentration not given) 46 uM"}, "[6]": {"settings": "library stock concentration (final well concentration not given) 278 uM"}, "[7]": {"settings": "library stock concentration (final well concentration not given) 1.67 mM"}}, "note": "The whole screen tested about 2,000 compounds, of which about 100 (5%) were called active. No stated cut-off is given here; in the data, active means z-score above about 2; inactive means the rest. The list comes from a sample in which actives are over-represented; it also holds similar structures and randomly drawn compounds.", "data": [{"smiles": "COC(=O)CCCCCC[C@@H]1[C@@H](CCC(O)C#Cc2ccccc2F)[C@H](O)C[C@@H]1O", "note": "(some centres not stated)", "values": [{"measurement": "z-score", "value": "-0.523 (inactive)"}, {"measurement": "cell count", "value": 5390}]}, {"smiles": "CCCCC[C@H](O)/C=C/[C@@H]1[C@H]2C[C@H](CCCCC(=O)O)O[C@H]2C[C@H]1O", "values": [{"measurement": "z-score", "value": "0.18 (inactive)"}, {"measurement": "cell count", "value": 5310}]}, {"smiles": "COc1cc(N2CCC(C(N)=O)CC2)ccc1Nc1nc(N)c(Cl)c(Nc2ccccc2S(=O)(=O)C(C)C)n1", "values": [{"measurement": "z-score", "setting": "[1]", "value": "-0.397 (inactive)"}, {"measurement": "z-score", "setting": "[2]", "value": "-0.357 (inactive)"}, {"measurement": "z-score", "setting": "[3]", "value": "-0.497 (inactive)"}, {"measurement": "z-score", "setting": "[4]", "value": "-0.438 (inactive)"}, {"measurement": "cell count", "setting": "[1]", "value": 5060}, {"measurement": "cell count", "setting": "[2]", "value": 4660}, {"measurement": "cell count", "setting": "[3]", "value": 4640}, {"measurement": "cell count", "setting": "[4]", "value": 4760}]}, {"smiles": "COc1cc2ncnc(Nc3cc(Br)c(O)c(Br)c3)c2cc1OC", "values": [{"measurement": "z-score", "setting": "[1]", "value": "-0.757 (inactive)"}, {"measurement": "z-score", "setting": "[2]", "value": "-0.502 (inactive)"}, {"measurement": "z-score", "setting": "[3]", "value": "-0.971 (inactive)"}, {"measurement": "z-score", "setting": "[4]", "value": "-0.687 (inactive)"}, {"measurement": "cell count", "setting": "[1]", "value": 4740}, {"measurement": "cell count", "setting": "[2]", "value": 4630}, {"measurement": "cell count", "setting": "[3]", "value": 5420}, {"measurement": "cell count", "setting": "[4]", "value": 5090}]}, {"smiles": "C#Cc1cccc(Nc2ncnc3cc4c(cc23)OCCOCCOCCO4)c1", "values": [{"measurement": "z-score", "setting": "[1]", "value": "-0.401 (inactive)"}, {"measurement": "z-score", "setting": "[2]", "value": "-0.555 (inactive)"}, {"measurement": "z-score", "setting": "[3]", "value": "-0.372 (inactive)"}, {"measurement": "z-score", "setting": "[4]", "value": "-0.218 (inactive)"}, {"measurement": "cell count", "setting": "[1]", "value": 5760}, {"measurement": "cell count", "setting": "[2]", "value": 5920}, {"measurement": "cell count", "setting": "[3]", "value": 5800}, {"measurement": "cell count", "setting": "[4]", "value": 5980}]}, {"smiles": "C#Cc1cccc(Nc2ncnc3cc(OCCOC)c(OCCOC)cc23)c1", "values": [{"measurement": "z-score", "setting": "[1]", "value": "0.334 (inactive)"}, {"measurement": "z-score", "setting": "[2]", "value": "0.287 (inactive)"}, {"measurement": "z-score", "setting": "[3]", "value": "-0.186 (inactive)"}, {"measurement": "z-score", "setting": "[4]", "value": "2.02 (active)"}, {"measurement": "cell count", "setting": "[1]", "value": 5220}, {"measurement": "cell count", "setting": "[2]", "value": 5400}, {"measurement": "cell count", "setting": "[3]", "value": 5470}, {"measurement": "cell count", "setting": "[4]", "value": 3820}]}, {"smiles": "C[C@H](N)C(=O)CCCCCC(=O)O", "values": [{"measurement": "z-score", "value": "-0.273 (inactive)"}, {"measurement": "cell count", "value": 5410}]}, {"smiles": "NCCCNCCCCN(CCCN)[N+]([O-])=NO", "values": [{"measurement": "z-score", "value": "1.09 (inactive)"}, {"measurement": "cell count", "value": 5110}]}, {"smiles": "COc1ccc2cc(CC(=O)O)ccc2c1", "values": [{"measurement": "z-score", "value": "-0.782 (inactive)"}, {"measurement": "cell count", "value": 5780}]}, {"smiles": "CCCCC[C@H](O)/C=C/[C@H]1CC[C@H](O)[C@@H]1CCCCCCC(=O)O", "values": [{"measurement": "z-score", "value": "-0.59 (inactive)"}, {"measurement": "cell count", "value": 5510}]}, {"smiles": "CNC(=O)Nc1ccc(-c2nc(N3CC4CCC(C3)O4)c3cnn(C4CCC5(CC4)OCCO5)c3n2)cc1", "values": [{"measurement": "outcome", "value": "inactive; censored for cell count"}, {"measurement": "z-score", "setting": "[1]", "value": "1.01 (inactive)"}, {"measurement": "z-score", "setting": "[2]", "value": "1.56 (inactive)"}, {"measurement": "z-score", "setting": "[3]", "value": "1.64 (inactive)"}, {"measurement": "cell count", "setting": "[1]", "value": 2180}, {"measurement": "cell count", "setting": "[2]", "value": 1780}, {"measurement": "cell count", "setting": "[3]", "value": 1600}]}, {"smiles": "O=C(Nc1ccccc1)Nc1ccc(-c2ccc(C(=O)C3CCCC3C(=O)O)cc2)cc1", "note": "(configuration not stated)", "values": [{"measurement": "z-score", "setting": "[1]", "value": "-0.37 (inactive)"}, {"measurement": "z-score", "setting": "[2]", "value": "-0.219 (inactive)"}, {"measurement": "z-score", "setting": "[3]", "value": "-0.285 (inactive)"}, {"measurement": "z-score", "setting": "[4]", "value": "-0.46 (inactive)"}, {"measurement": "cell count", "setting": "[1]", "value": 5980}, {"measurement": "cell count", "setting": "[2]", "value": 5880}, {"measurement": "cell count", "setting": "[3]", "value": 6590}, {"measurement": "cell count", "setting": "[4]", "value": 5760}]}, {"smiles": "CN(C)C1CCN(C(=O)c2ccc(NC(=O)Nc3ccc(-c4nc(N5CCOCC5)nc(N5CCOCC5)n4)cc3)cc2)CC1", "values": [{"measurement": "outcome", "value": "inactive; censored for cell count"}, {"measurement": "z-score", "setting": "[1]", "value": "-0.0957 (inactive)"}, {"measurement": "z-score", "setting": "[2]", "value": "0.581 (inactive)"}, {"measurement": "z-score", "setting": "[3]", "value": "2.23 (active)"}, {"measurement": "cell count", "setting": "[1]", "value": 5680}, {"measurement": "cell count", "setting": "[2]", "value": 4160}, {"measurement": "cell count", "setting": "[3]", "value": 1900}]}, {"smiles": "CC(C)CCC[C@@H](C)[C@H]1CC[C@H]2[C@@H]3CC(=O)[C@@]4(O)C[C@@H](O)CC[C@]4(C)[C@H]3CC[C@]12C", "values": [{"measurement": "z-score", "value": "0.076 (inactive)"}, {"measurement": "cell count", "value": 4620}]}, {"smiles": "CN(CC=CC#CC(C)(C)C)Cc1cccc2ccccc12", "values": [{"measurement": "z-score", "setting": "[5]", "value": "-0.128 (inactive)"}, {"measurement": "z-score", "setting": "[6]", "value": "-0.114 (inactive)"}, {"measurement": "z-score", "setting": "[7]", "value": "-0.2 (inactive)"}, {"measurement": "z-score", "setting": "[4]", "value": "-0.286 (inactive)"}, {"measurement": "cell count", "setting": "[5]", "value": 4930}, {"measurement": "cell count", "setting": "[6]", "value": 4830}, {"measurement": "cell count", "setting": "[7]", "value": 5350}, {"measurement": "cell count", "setting": "[4]", "value": 5180}]}, {"smiles": "CCCCCCCCC#CCCCCCCCC(=O)c1nc2ncccc2o1", "values": [{"measurement": "z-score", "value": "-0.992 (inactive)"}, {"measurement": "cell count", "value": 5900}]}, {"smiles": "CCOC(=O)C(N)Cc1ccc(-c2cc(OC(c3ccc(Cl)cc3-n3ccc(C)n3)C(F)(F)F)nc(N)n2)cc1", "note": "(configuration not stated)", "values": [{"measurement": "z-score", "setting": "[5]", "value": "-0.503 (inactive)"}, {"measurement": "z-score", "setting": "[6]", "value": "-0.649 (inactive)"}, {"measurement": "z-score", "setting": "[7]", "value": "-0.638 (inactive)"}, {"measurement": "z-score", "setting": "[4]", "value": "1.7 (inactive)"}, {"measurement": "cell count", "setting": "[5]", "value": 6360}, {"measurement": "cell count", "setting": "[6]", "value": 6270}, {"measurement": "cell count", "setting": "[7]", "value": 6660}, {"measurement": "cell count", "setting": "[4]", "value": 2760}]}, {"smiles": "CCCCCCCCCCCCCCCCOC[C@H](COP(=O)([O-])OCC[N+](C)(C)C)OC(=O)NC", "values": [{"measurement": "z-score", "value": "-1.68 (inactive)"}, {"measurement": "cell count", "value": 5690}]}, {"smiles": "O=C(c1cc(Cc2n[nH]c(=O)c3ccccc23)ccc1F)N1CCN(C(=O)C2CC2)CC1", "values": [{"measurement": "z-score", "setting": "[1]", "value": "-0.363 (inactive)"}, {"measurement": "z-score", "setting": "[2]", "value": "-0.127 (inactive)"}, {"measurement": "z-score", "setting": "[3]", "value": "0.0622 (inactive)"}, {"measurement": "z-score", "setting": "[4]", "value": "2.51 (active)"}, {"measurement": "cell count", "setting": "[1]", "value": 6190}, {"measurement": "cell count", "setting": "[2]", "value": 5590}, {"measurement": "cell count", "setting": "[3]", "value": 5940}, {"measurement": "cell count", "setting": "[4]", "value": 3720}]}, {"smiles": "CC(C)(C)c1ccc(S(=O)(=O)NCc2ccc(C(=O)Nc3cccnc3)cc2)cc1", "values": [{"measurement": "z-score", "setting": "[1]", "value": "-0.216 (inactive)"}, {"measurement": "z-score", "setting": "[2]", "value": "0.0762 (inactive)"}, {"measurement": "z-score", "setting": "[3]", "value": "0.362 (inactive)"}, {"measurement": "z-score", "setting": "[4]", "value": "0.0219 (inactive)"}, {"measurement": "cell count", "setting": "[1]", "value": 6170}, {"measurement": "cell count", "setting": "[2]", "value": 5130}, {"measurement": "cell count", "setting": "[3]", "value": 2500}, {"measurement": "cell count", "setting": "[4]", "value": 1690}]}, {"smiles": "O=C(NCc1cccnc1)c1ccc(CNS(=O)(=O)c2ccc(F)cc2)cc1", "values": [{"measurement": "z-score", "setting": "[1]", "value": "-0.0415 (inactive)"}, {"measurement": "z-score", "setting": "[2]", "value": "-0.565 (inactive)"}, {"measurement": "z-score", "setting": "[3]", "value": "-0.611 (inactive)"}, {"measurement": "z-score", "setting": "[4]", "value": "-0.531 (inactive)"}, {"measurement": "cell count", "setting": "[1]", "value": 5120}, {"measurement": "cell count", "setting": "[2]", "value": 5290}, {"measurement": "cell count", "setting": "[3]", "value": 5220}, {"measurement": "cell count", "setting": "[4]", "value": 4960}]}, {"smiles": "Nc1ccccc1NC(=O)c1ccc(CNC(=O)OCc2cccnc2)cc1", "values": [{"measurement": "z-score", "value": "5.22 (active)"}, {"measurement": "z-score", "setting": "[5]", "value": "-0.106 (inactive)"}, {"measurement": "z-score", "setting": "[6]", "value": "-0.0587 (inactive)"}, {"measurement": "z-score", "setting": "[7]", "value": "4.46 (active)"}, {"measurement": "z-score", "setting": "[4]", "value": "13.5 (active)"}, {"measurement": "cell count", "value": 4300}, {"measurement": "cell count", "setting": "[5]", "value": 4680}, {"measurement": "cell count", "setting": "[6]", "value": 4820}, {"measurement": "cell count", "setting": "[7]", "value": 3240}, {"measurement": "cell count", "setting": "[4]", "value": 1730}]}]}
